Data published in paper doi:10.1101/2025.02.07.636106.

Experiments:
[1] = target: Large ribosomal subunit protein eL36 (UniProt Q9Y3U8); assay: cross-linking mass spectrometry
[2] = target: Obscurin (UniProt Q5VST9); assay: cross-linking mass spectrometry
[3] = target: Inositol 1,4,5-trisphosphate-gated calcium channel ITPR2 (UniProt Q14571); assay: cross-link between two proteins; cross-linking mass spectrometry
[4] = target: Nucleolar and coiled-body phosphoprotein 1 (UniProt Q14978); assay: as above
[5] = target: Putative ribosomal protein eS10-like (UniProt Q9NQ39); assay: as above
[6] = target: Ragulator complex protein LAMTOR3 (UniProt Q9UHA4); assay: as above
Ragulator complex protein LAMTOR3, sequence (Q9UHA4 whole entry, one chain of several): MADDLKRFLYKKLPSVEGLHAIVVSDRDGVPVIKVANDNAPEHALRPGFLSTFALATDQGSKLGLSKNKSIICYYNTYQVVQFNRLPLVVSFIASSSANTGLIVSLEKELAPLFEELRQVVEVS

[7] = target: Synaptonemal complex protein 2-like (UniProt Q5T4T6); assay: as above
[8] = target: V-type proton ATPase subunit D (UniProt Q9Y5K8); assay: as above
V-type proton ATPase subunit D, sequence (Q9Y5K8 whole entry): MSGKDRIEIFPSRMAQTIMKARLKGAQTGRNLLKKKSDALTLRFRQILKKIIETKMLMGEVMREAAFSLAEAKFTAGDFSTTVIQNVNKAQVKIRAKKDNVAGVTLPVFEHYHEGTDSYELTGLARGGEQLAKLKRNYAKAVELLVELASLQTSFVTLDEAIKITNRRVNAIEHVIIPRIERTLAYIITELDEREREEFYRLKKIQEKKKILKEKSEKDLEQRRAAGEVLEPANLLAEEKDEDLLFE

[9] = target: Zinc finger protein 28 homolog (UniProt Q8NHY6); assay: as above
[10] = target: T1, Zinc finger protein 786 (UniProt Q8N393); assay: as above
T1 sequence: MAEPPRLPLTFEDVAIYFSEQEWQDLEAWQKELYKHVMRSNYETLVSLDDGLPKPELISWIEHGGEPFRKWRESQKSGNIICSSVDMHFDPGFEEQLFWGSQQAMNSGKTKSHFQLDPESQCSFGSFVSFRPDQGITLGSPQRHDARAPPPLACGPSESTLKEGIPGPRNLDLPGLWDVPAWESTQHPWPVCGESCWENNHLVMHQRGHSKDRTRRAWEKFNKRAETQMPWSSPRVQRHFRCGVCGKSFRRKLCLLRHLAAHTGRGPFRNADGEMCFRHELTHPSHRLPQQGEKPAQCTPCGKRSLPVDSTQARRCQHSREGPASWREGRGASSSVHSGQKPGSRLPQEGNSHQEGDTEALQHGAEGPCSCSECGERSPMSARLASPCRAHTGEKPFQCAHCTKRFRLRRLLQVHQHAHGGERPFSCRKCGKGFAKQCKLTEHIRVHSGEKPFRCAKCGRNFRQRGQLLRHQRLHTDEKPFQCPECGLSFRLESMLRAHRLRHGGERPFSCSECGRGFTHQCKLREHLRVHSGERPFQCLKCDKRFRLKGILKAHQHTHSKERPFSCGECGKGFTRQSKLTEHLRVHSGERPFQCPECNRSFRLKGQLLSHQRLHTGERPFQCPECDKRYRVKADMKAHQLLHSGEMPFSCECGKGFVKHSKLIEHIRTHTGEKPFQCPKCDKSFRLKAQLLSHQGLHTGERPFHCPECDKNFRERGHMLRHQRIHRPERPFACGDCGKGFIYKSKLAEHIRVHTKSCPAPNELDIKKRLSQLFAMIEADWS

[11] = target: Cullin-associated NEDD8-dissociated protein 1 (UniProt Q86VP6); assay: co-fractionation; co-fractionation; cross-linking mass spectrometry
Cullin-associated NEDD8-dissociated protein 1, sequence (Q86VP6 whole entry): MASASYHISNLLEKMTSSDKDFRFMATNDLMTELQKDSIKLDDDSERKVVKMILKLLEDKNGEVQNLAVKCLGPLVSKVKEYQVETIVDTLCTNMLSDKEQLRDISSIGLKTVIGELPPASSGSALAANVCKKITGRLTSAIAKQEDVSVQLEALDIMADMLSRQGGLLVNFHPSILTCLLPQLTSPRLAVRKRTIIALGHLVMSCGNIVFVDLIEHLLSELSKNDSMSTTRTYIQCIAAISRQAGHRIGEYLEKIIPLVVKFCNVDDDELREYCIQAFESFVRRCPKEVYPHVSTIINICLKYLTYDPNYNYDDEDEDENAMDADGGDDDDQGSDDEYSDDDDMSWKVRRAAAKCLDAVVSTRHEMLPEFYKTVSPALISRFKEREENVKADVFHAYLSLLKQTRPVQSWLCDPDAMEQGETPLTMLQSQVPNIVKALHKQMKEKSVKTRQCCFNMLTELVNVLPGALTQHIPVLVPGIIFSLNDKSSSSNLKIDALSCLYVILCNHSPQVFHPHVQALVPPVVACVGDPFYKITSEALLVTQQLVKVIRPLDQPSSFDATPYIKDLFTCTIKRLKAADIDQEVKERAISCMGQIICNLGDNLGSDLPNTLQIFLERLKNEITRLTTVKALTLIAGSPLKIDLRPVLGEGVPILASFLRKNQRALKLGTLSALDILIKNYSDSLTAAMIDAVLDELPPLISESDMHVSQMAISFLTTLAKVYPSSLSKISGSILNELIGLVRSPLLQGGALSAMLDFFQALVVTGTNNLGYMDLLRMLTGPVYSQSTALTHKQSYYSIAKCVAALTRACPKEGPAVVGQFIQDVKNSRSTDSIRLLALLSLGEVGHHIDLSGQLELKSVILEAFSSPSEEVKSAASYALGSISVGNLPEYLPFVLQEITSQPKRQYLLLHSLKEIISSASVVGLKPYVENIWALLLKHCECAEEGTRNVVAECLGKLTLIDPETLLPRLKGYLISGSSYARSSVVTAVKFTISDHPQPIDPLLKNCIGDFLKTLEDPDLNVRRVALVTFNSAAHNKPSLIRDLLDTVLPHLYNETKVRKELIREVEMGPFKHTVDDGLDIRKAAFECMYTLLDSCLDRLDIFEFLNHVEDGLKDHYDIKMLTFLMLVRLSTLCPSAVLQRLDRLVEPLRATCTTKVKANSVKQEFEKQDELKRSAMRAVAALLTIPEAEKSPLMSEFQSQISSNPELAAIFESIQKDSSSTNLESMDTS

[12] = target: Actin-related protein 2 (UniProt P61160); assay: cross-link between two proteins; co-fractionation; cross-linking mass spectrometry
[13] = target: Actin-related protein 2/3 complex subunit 1A (UniProt Q92747); assay: as above
[14] = target: Actin-related protein 2/3 complex subunit 3 (UniProt O15145); assay: as above
[15] = target: Actin-related protein 2/3 complex subunit 4 (UniProt P59998); assay: as above
[16] = target: Vacuolar protein sorting-associated protein 35 (UniProt Q96QK1); assay: as above
[17] = target: Enhancer of rudimentary homolog (UniProt P84090); assay: cross-link between two proteins; affinity purification or IP with mass spectrometry; cross-linking mass spectrometry

Cullin-1, Q13616, sequence (Q13616 whole entry): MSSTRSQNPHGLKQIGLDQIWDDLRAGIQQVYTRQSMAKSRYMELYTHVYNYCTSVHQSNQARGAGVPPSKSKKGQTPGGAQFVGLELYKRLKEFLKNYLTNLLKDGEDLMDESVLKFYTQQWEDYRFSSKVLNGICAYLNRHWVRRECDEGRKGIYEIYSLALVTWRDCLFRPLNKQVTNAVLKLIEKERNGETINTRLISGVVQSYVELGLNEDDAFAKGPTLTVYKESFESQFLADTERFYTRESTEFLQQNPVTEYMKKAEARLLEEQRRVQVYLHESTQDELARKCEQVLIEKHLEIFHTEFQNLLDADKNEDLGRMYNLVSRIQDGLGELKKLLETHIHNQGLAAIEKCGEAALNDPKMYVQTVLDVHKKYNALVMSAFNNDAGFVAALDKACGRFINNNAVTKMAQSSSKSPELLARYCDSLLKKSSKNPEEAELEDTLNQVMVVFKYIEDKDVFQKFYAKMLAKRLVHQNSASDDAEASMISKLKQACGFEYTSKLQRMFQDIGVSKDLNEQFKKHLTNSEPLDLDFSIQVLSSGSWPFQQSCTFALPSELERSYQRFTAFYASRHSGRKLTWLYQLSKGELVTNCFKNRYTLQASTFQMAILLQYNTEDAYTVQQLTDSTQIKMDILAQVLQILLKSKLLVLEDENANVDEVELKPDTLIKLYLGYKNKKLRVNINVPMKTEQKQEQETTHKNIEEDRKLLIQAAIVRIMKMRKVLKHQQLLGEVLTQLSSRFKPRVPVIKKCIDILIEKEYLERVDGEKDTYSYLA
Histone H1.4, P10412, sequence (P10412 whole entry): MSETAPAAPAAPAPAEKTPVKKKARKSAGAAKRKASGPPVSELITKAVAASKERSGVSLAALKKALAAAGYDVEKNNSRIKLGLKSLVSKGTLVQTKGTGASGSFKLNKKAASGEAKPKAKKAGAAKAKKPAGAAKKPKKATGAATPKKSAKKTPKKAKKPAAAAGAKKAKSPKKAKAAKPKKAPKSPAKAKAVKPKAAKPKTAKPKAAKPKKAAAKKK
Ragulator complex protein LAMTOR1, Q6IAA8, sequence (Q6IAA8 whole entry, one chain of several): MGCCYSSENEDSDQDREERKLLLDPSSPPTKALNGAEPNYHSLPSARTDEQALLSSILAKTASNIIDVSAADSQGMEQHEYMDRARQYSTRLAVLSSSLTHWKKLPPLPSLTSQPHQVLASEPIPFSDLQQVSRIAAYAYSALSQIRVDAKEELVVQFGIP
V-type proton ATPase catalytic subunit A, P38606, sequence (P38606 whole entry): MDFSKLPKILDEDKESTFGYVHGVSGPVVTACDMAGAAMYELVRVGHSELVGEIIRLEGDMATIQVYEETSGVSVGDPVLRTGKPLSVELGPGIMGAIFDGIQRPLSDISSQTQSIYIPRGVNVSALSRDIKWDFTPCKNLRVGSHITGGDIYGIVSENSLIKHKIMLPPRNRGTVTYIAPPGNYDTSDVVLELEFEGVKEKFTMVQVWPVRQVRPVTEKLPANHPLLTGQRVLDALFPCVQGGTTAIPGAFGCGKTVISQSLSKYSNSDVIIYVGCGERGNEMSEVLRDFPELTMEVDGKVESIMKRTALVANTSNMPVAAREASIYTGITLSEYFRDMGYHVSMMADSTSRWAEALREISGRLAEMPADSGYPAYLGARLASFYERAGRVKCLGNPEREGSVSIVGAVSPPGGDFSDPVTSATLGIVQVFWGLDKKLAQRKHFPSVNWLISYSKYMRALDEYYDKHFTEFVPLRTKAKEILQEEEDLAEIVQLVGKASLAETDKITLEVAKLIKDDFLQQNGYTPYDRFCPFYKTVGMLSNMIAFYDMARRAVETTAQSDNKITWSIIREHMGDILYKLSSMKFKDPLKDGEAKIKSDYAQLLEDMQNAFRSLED

## Small ribosomal subunit protein uS17, P62280
[1]
  listed as a hit: yes

## Large ribosomal subunit protein eL8, P62424
[2]
  listed as a hit: yes

## Large ribosomal subunit protein uL29, P42766
[3]
  listed as a hit: yes

## Small ribosomal subunit protein eS7, P62081
[4]
  listed as a hit: yes

## Small ribosomal subunit protein eS10, P46783
[5]
  listed as a hit: yes

## Ragulator complex protein LAMTOR1, Q6IAA8
[6]
  listed as a hit: yes

## Large ribosomal subunit protein uL5, P62913
[7]
  listed as a hit: yes

## V-type proton ATPase catalytic subunit A, P38606
[8]
  listed as a hit: yes

## Large ribosomal subunit protein uL1, P62906
[9]
  listed as a hit: yes

## Histone H1.4, P10412
[10]
  listed as a hit: yes

## Cullin-1, Q13616
[11]
  listed as a hit: yes

## Actin-related protein 2/3 complex subunit 5, O15511
[12]
  listed as a hit: yes

## Actin-related protein 3, P61158
[13]
  listed as a hit: yes

## Actin-related protein 2/3 complex subunit 2, O15144
[14]
  listed as a hit: yes
[15]
  listed as a hit: yes

## Vacuolar protein sorting-associated protein 26A, O75436
[16]
  listed as a hit: yes

## DNA-directed RNA polymerase II subunit RPB1, P24928
[17]
  listed as a hit: yes
